The source of these data is PubChem BioAssay AID893 (National Center for Advancing Translational Sciences (NCATS), 2007).

Hit rate of the full screen: of about 75,000 compounds, about 5,700 (7.6%) were called active. Entries that show only a call come without a potency. Another 7% or so got no clear call; they are omitted. Calls follow the shape of the dose curve; as a rule, active = well fitted inhibition curve with a large enough effect; inconclusive = small, poorly fitted or top-dose-only effect; inactive = no such curve, though single readings can be large or run the other way. The full list was thinned out, with actives kept by preference.
Potency is read from the fitted curve at half-maximal effect.

In the test the target is 3-hydroxyacyl-CoA dehydrogenase type-2 (Homo sapiens) (UniProt Q99714). Kind of test: qHTS Assay for Inhibitors of HSD17B4, hydroxysteroid (17-beta) dehydrogenase 4.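 Also: the protocol describes HADH2 (HSD17B10) and not the HSD17B4 of the title; nearly all actives have a fitted effect of over 70% in size.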 Particulars: recombinant HSD17B10, NADH fluorescence kinetic; series mostly up to 57.1 µM. The procedure, abridged:
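Enzyme plus compound, 15 min room temperature; substrate mix added (NAD+ 1 mM, beta-hydroxybutyryl-CoA 90 uM final); plates read kinetically for NADH fluorescence. HADH2 was His-tagged, E. coli-derived, 20 nM.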
For `CCOC(=O)C1CCCN(C(=O)c2ccc(CS(=O)(=O)c3ccc(Br)cc3)o2)C1` (stereo not drawn), the Potency entry was “inactive”.

Consider `COC(=O)c1ccc(C23CC4(C2)[C@H](CN(Cc2cccnc2)[C@@H]4c2ccccc2)C3c2ccc(Cl)nc2)cc1` (stereo partly drawn), for which the Potency entry is “inactive”.

For `CC1(C)OC2CO[C@]3(COS(N)(=O)=O)OC(C)(C)OC3C2O1` (stereo partly drawn), the Potency result is “inactive”.

In the case of `CC(C)(C)C(=O)CCN1C(=O)C2(OCCO2)c2ccccc21`, the Potency entry is “inactive”.

As to `CCCN1C(=O)C(NC(C)=O)c2cc(OC)ccc21` (stereo not drawn), the Potency entry is “inactive”.

As to `CCOC(=O)c1c(C)[nH]c(C(=O)COc2ccc3c(c2)OCO3)c1C`, the Potency result is “inactive”.

For the molecule `CCOC(=O)N1CCN(C(=O)c2cc3c(ccc4ccccc43)oc2=O)CC1`, the Potency was 31.6 µM (active).

Consider `COc1ccc(C(=O)Nc2nncs2)c(OC)c1`, for which the Potency result was “inactive”.

On to `COc1ccc(S(=O)(=O)N2CCC(C(=O)N3CCc4ccccc4C3)CC2)cc1OC`, for which the Potency entry was “inactive”.

Consider `CS(=O)(=O)N1CCC[C@@]2(CCN(c3ccncc3)C2)C1`, for which the Potency entry was “inactive”.

In the case of `O=C(Cn1ccc(=O)[nH]c1=O)Nc1ccc(C(=O)O)c(O)c1`, the activity change, negative = inhibition was -0.357% [at 11.4 µM] (inactive).

With `Cc1ccc(NC(=O)CCN2CCc3ccccc3C2)cc1`, the Potency entry is “inactive”.

As for `OCCCNCc1ccccn1`, the activity change, negative = inhibition is -1.43% [at 11.4 µM] (inactive).

As to `O=S(=O)(CCc1nc2ccccc2o1)c1ccc(Cl)cc1`, the Potency result was “inactive”.

Regarding `Cc1ccc2c(c1)c1ncn(CCC3=CCCCC3)c(=O)c1n2C`, the Potency was 31.6 µM (active).

In the case of `C=CCn1c(COc2cccc3cccnc23)nnc1SCC(=O)OC`, the Potency is 31.6 µM (active).

`c1ccc(CSc2nnc(-c3ccco3)n2Cc2ccccc2)cc1`: the Potency result was “inactive”.

With `CC(=O)Nc1nc(C)c(Cc2ccccc2)c(=O)[nH]1`, the Potency result was “inactive”.

For `CCCS(=O)(=O)N1CCN(C(=O)c2cccs2)CC1`, the Potency entry was “inactive”.

As to `c1csc(-c2nc(-c3ccncc3)no2)c1`, the Potency result is “inactive”.

For the molecule `CC1(C)C=CC(=O)[C@]2(C)C1CC(=O)[C@]1(C)C2CC[C@@]2(C)C(c3ccoc3)OC(=O)C3OC321` (stereo partly drawn), the Potency result was “inactive”.

Consider `COC(=O)[C@@H]1C[C@H]2CC[C@H](O)C[C@H]2N1Cc1ccc(N2CCN(C)CC2)cc1`, for which the Potency entry was “inactive”.

As to `CCOC(=O)C1=C(C)NC(=O)N(C(C)=O)C1c1ccc(Cl)cc1` (stereo not drawn), the Potency entry is “inactive”.

Take `N#Cc1nc(COc2ccc(-c3ccccc3)cc2)oc1NCc1cccnc1`: the Potency result is “inactive”.

`O=C(Nc1ccc(-c2nnc(-c3ccccc3)o2)cc1)C1CCCO1` (stereo not drawn): the Potency was 20 µM (active).

For `CCOc1ccc2nc(N3CCCN(C(=O)Nc4ccccc4C)CC3)c(C#N)cc2c1`, the Potency entry is “inactive”.

For `c1cncc(CNc2ccnc(-c3ccc4c(c3)OCO4)n2)c1`, the Potency was 20 µM (active).

On to `C=CCc1cccc2cc(C(=O)OCC)c(=O)oc12`, for which the Potency is 31.6 µM (active).

Turning to `CSc1nnc(-c2ccncc2)n1CCCN1CCCC1=O`, the Potency result was “inactive”.

As for `COCC(=O)N1CCC2(CCCN(c3ccccc3)C2)CC1`, the Potency result is “inactive”.

Consider `CCc1ccc(Nc2ncc3c(n2)CC(c2ccco2)CC3=O)cc1` (stereo not drawn), for which the Potency is 20 µM (active).

Turning to `Oc1cc(O)c2c(c1)OC(c1ccc(O)c(O)c1)C(O)C2` (stereo not drawn), the Potency result was “inactive”.

As for `Cc1cc(C)c2cc(CN(Cc3cccs3)Cc3nnnn3CC3CCCO3)c(=O)[nH]c2c1` (stereo not drawn), the Potency entry is “inactive”.

`CN(C)CCSc1nc(N)c2c3c(sc2n1)COC(C)(C)C3`: the Potency result was “inactive”.

For `CC(=O)Nc1ccc(N2CCOCC2)c(C(=O)Nc2cccc(C)c2)c1`, the Potency result is “inactive”.

Turning to `CC(C)NC(=O)N1CC[C@@]2(CCCN(C(=O)c3ccco3)C2)C1`, the Potency result is “inactive”.

On to `CCOC(=O)c1ccccc1NC(=O)CC1Nc2ccccc2NC1=O` (stereo not drawn), for which the Potency entry was “inactive”.

As for `Cc1nc2cnc(Nc3ccccc3)nc2n(C[C@H]2CCCO2)c1=O`, the Potency entry was “inactive”.

`O=C(Nc1nc(-c2ccncc2)cs1)C1COc2ccccc2O1` (stereo not drawn): the Potency was 31.6 µM (active).

On to `CN1CCc2nc(-c3ccccc3)c(-c3ccccc3)cc2C1`, for which the activity change, negative = inhibition is 2.91% [at 11.4 µM] (inactive).

As to `Cc1cnc(NC(=O)CSc2nnc(-c3ccccc3)n2Cc2ccccc2)s1`, the Potency entry is “inactive”.

Turning to `COc1ccc(-c2ccnc(SCC(=O)N3CCOCC3)n2)cc1`, the Potency was 25.1 µM (active).

As for `Cc1cc(NC(=O)CSCc2nc(-c3cccc(Cl)c3)oc2C)no1`, the Potency entry is “inactive”.

Turning to `CC(N)=NCc1cccc(CN)c1`, the Potency entry is “inactive”.

For the molecule `Cc1nc(NC(=O)C23CCC(C)(C(=O)O2)C3(C)C)sc1C` (stereo not drawn), the Potency result was “inactive”.

As for `COc1ccccc1-c1cc(NCc2cccs2)ncn1`, the Potency entry was “inactive”.

Take `Cn1c(CNC(=O)C(C)(C)C)nc2ccccc21`: the Potency entry was “inactive”.

For the molecule `COc1cc(OC)c2c(c1Cl)OC1(C2=O)C(O)=CC(=O)CC1C` (stereo not drawn), the Potency result is “inactive”.

Turning to `COC(=O)CCCCCN1C(=O)NC(c2ccc(-c3ccccc3)cc2)C(C(=O)OCc2ccccc2)=C1C` (stereo not drawn), the Potency result is “inactive”.

As for `CC(C)c1nc2oc3c(N4CCN(C)CC4)ncnc3c2c2c1CCC2`, the Potency result was “inactive”.

Regarding `COc1ccccc1N1CCN(C(=O)CSc2nnc(-c3ccoc3C)o2)CC1`, the Potency result was “inactive”.

With `CC(=O)N1CCN(CCN=CC2=C(O)CC(C)(C)CC2=O)CC1`, the Potency entry is “inactive”.

With `CCCCn1c(CN2CCN(CCO)CC2)nc2ccccc21`, the Potency entry was “inactive”.

As for `Cn1c(C(=O)NCCCN2CCCCC2)cc2sccc21`, the Potency entry is “inactive”.

Take `O=C(Cl)c1ccc([N+](=O)[O-])cc1`: the Potency entry was “inactive”.

Consider `CCCOC(=O)Cc1c(O)c2ccccc2[nH]c1=O`, for which the Potency is 31.6 µM (active).

Take `CCOC(=O)c1cc(-c2nnc(-c3cc(OC)c(OC)c(OC)c3)o2)c(C)nc1C`: the Potency is 31.6 µM (active).

For `Cn1cc(-c2nc3cnc(N4CCNCC4)nc3n(CCC#N)c2=O)c2ccccc21`, the Potency entry is “inactive”.

Take `CCCC(C(=O)NCc1ccco1)N(C(=O)CNS(=O)(=O)c1ccccc1)C1CCCC1` (stereo not drawn): the Potency result was “inactive”.

In the case of `CCOc1cccc(C(=O)Nc2cccnc2)c1`, the Potency result is “inactive”.

Consider `CCOC(=O)c1cnc2sccn2c1=O`, for which the Potency was 25.1 µM (active).

Consider `Cc1cccn2c(=O)c3cc(C(=O)NCc4ccccn4)n(C)c3nc12`, for which the Potency was 3.16 µM (active).

Take `COC1C[C@@H](O[C@@H]2C(C)C(=O)OC(C)C(C)C(O)C(C)C(=O)[C@@]3(CO3)CC(C)C(OC3OC(C)CC(N(C)C)C3O)C2C)OC(C)[C@@H]1O` (stereo partly drawn): the Potency entry was “inactive”.

Consider `O=C(CC1NCCNC1=O)Nc1ccc(Oc2ccccc2)cc1` (stereo not drawn), for which the Potency entry is “inactive”.

For the molecule `CCCCC(=O)Nc1ccc2c(c1)OCCO2`, the Potency entry is “inactive”.

Turning to `CC(C)(C)c1csc(NC2=NS(=O)(=O)c3ccccc32)n1`, the Potency result was “inactive”.

In the case of `O=C(NCc1ccco1)c1cccn2c(=O)c3cc(Br)ccc3nc12`, the Potency is 25.1 µM (active).

Turning to `CC(C)(C)c1cc(C(=O)NCc2cccnc2)ccn1`, the Potency result is “inactive”.
